Experimental data reported in ChEMBL document CHEMBL3988442, “University of Dundee, Small-Polar-MMV Screening Library” (2021).
For some assays here: Potency and affinity values are given separately.

Key:
Design in all cases: scale not given: direction of the effect not stated beside the values
[1] = molecular target: Protein translocase subunit SecA (Escherichia coli (strain K12)) (UniProt P10408); assay: Assay to Identify E. coli SecA ATPase Inhibitors; format: functional; conditions: 30 µM
[2] = molecular target: T1, Ubiquitin-activating enzyme e1, putative (Leishmania donovani (strain BPK282A1)) (UniProt E9BSI1); assay: Leishmania donovani Ubiquitin Activating Enzyme (LdE1); format: functional; conditions: 30 µM
T1 sequence (whole entry): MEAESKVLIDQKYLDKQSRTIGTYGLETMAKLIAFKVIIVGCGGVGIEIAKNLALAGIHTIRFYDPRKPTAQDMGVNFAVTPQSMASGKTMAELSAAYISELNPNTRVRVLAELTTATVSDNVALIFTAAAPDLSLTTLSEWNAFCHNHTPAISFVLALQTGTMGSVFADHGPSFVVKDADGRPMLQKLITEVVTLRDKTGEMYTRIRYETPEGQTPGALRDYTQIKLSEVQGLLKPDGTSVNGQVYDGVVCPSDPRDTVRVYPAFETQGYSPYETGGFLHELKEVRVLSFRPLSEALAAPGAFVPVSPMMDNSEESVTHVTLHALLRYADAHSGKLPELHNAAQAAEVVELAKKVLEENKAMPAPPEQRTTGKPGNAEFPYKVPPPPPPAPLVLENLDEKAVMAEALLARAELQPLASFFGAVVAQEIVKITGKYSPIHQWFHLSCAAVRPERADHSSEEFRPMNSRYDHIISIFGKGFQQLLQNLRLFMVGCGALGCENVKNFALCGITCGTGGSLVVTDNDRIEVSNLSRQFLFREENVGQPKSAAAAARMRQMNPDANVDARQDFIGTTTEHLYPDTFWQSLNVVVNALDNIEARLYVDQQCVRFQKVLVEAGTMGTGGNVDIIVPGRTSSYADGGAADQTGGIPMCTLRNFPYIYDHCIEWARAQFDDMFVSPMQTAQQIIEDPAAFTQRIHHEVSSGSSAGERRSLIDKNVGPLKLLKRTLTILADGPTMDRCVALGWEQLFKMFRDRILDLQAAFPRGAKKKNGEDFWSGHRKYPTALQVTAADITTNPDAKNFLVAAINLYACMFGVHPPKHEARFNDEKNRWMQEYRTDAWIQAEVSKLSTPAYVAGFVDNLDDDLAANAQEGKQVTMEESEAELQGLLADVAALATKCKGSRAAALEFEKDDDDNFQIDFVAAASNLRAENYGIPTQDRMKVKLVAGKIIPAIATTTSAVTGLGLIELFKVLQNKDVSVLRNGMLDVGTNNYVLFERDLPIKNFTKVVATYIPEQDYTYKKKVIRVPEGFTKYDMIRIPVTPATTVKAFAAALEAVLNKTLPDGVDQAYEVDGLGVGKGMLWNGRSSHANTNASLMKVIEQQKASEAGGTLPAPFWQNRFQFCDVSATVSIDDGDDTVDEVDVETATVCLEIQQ

[3] = molecular target: AMP-activated protein kinase, AMPK (Homo sapiens) (UniProt P54646+O43741+P54619+Q9UGJ0+Q9Y478+Q13131+Q9UGI9); assay: AMP-dependent Kinase enzyme assay. An in vitro enzyme assay that detects ADP turnover that is directly proportional to AMPK activity. This uses naive AMPK that is activated during the assay with MK-8722; format: functional; conditions: 30 µM
[4] = molecular target: Sialic acid-binding Ig-like lectin 9 (Homo sapiens) (UniProt Q9Y336); assay: Hs-Siglec9 ALPHAscreen SOP 20170721; conditions: 10 µM
Trypanosoma cruzi = assay: Trypanosoma cruzi phosphomannomutase and mannose-1-phosphate guanylyltransferase assay; format: functional; conditions: 10 µM
[5] = molecular target: T2, Arginase-2, mitochondrial (Homo sapiens) (UniProt P78540); assay: in vitro enzyme assay to detect the production of urea directly proportional to the activity of Arginase II; format: functional; conditions: 33.3 µM; also: in the data most compounds retested in dose-response had high values
T2 sequence (whole entry): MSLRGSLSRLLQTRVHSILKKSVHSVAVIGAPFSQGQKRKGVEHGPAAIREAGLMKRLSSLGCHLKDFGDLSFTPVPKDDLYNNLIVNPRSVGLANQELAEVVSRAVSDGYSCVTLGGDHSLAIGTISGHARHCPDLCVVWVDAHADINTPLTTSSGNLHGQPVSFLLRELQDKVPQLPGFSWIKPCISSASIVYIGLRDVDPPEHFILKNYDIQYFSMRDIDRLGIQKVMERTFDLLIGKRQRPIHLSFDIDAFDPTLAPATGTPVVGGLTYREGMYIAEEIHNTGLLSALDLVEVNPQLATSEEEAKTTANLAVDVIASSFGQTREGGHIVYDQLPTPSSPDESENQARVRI

[6] = molecular target: T3, Proteasome subunit beta (Trypanosoma cruzi) (UniProt O96673); assay: Trypanosoma cruzi proteasome chymotrypsin-like activity (TcProtChymo) assay.; also: in the data most compounds retested in dose-response had high values; format: functional; conditions: 9.37 µM
T3 sequence (whole entry): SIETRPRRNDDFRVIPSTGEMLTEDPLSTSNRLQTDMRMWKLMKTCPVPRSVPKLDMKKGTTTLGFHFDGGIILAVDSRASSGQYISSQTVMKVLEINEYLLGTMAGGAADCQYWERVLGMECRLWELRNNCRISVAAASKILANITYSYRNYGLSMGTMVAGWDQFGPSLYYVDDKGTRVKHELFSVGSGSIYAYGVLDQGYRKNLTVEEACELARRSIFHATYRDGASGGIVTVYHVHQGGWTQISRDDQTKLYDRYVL

Homo sapiens = species on record: Homo sapiens; assay: To identify inhibition of the IFN signalling (Jak-Stat) pathway via expression of an eGFP reporter gene under the control of an IFN-stimulated response element (ISRE) containing MxA promoter.; format: functional; conditions: 30 µM
[7] = molecular target: T4, Tyrosyl-tRNA synthetase, putative (Trypanosoma cruzi (strain CL Brener)) (UniProt Q4DSP6); assay: Trypanosoma cruzi tyrosyl tRNA synthetase (TcYRS) _High Tyrosine SOP; format: functional; conditions: 30 µM; also: in the data most compounds retested in dose-response had high values
T4 sequence (whole entry): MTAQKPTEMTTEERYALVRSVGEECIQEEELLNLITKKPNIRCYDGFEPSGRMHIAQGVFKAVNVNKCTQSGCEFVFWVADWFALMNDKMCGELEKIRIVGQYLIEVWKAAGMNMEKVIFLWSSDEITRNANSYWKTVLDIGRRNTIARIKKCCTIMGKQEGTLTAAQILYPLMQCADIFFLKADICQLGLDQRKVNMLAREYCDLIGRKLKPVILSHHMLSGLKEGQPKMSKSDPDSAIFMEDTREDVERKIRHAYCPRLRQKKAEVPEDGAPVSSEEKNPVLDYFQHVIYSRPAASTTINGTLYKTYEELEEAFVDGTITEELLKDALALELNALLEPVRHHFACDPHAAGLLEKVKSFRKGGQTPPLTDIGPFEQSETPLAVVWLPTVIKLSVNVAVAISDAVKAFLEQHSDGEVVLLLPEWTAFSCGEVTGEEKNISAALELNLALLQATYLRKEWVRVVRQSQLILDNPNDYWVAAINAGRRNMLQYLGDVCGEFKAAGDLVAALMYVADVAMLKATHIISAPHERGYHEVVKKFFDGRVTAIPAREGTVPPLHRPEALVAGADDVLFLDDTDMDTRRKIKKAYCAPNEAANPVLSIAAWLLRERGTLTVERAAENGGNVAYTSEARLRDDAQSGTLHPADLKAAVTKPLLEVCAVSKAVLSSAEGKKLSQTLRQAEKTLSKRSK

[8] = molecular target: T4, Tyrosyl-tRNA synthetase, putative (Trypanosoma cruzi (strain CL Brener)); assay: Trypanosoma cruzi tyrosyl tRNA synthetase (TcYRS) SOP; format: functional; conditions: 30 µM
[9] = molecular target: Chromo domain-containing protein 1 (Saccharomyces cerevisiae (strain ATCC 204508 / S288c) (Baker's yeast)) (UniProt P32657); assay: ScCHD-1 Enzyme Inhibition Assay; format: functional; conditions: 30 µM; also: in the data most compounds retested in dose-response had high values
Chain of Chromo domain-containing protein 1 (Saccharomyces cerevisiae (strain ATCC 204508 / S288c) (Baker's yeast)) (P32657 whole entry, the tested form may be a part): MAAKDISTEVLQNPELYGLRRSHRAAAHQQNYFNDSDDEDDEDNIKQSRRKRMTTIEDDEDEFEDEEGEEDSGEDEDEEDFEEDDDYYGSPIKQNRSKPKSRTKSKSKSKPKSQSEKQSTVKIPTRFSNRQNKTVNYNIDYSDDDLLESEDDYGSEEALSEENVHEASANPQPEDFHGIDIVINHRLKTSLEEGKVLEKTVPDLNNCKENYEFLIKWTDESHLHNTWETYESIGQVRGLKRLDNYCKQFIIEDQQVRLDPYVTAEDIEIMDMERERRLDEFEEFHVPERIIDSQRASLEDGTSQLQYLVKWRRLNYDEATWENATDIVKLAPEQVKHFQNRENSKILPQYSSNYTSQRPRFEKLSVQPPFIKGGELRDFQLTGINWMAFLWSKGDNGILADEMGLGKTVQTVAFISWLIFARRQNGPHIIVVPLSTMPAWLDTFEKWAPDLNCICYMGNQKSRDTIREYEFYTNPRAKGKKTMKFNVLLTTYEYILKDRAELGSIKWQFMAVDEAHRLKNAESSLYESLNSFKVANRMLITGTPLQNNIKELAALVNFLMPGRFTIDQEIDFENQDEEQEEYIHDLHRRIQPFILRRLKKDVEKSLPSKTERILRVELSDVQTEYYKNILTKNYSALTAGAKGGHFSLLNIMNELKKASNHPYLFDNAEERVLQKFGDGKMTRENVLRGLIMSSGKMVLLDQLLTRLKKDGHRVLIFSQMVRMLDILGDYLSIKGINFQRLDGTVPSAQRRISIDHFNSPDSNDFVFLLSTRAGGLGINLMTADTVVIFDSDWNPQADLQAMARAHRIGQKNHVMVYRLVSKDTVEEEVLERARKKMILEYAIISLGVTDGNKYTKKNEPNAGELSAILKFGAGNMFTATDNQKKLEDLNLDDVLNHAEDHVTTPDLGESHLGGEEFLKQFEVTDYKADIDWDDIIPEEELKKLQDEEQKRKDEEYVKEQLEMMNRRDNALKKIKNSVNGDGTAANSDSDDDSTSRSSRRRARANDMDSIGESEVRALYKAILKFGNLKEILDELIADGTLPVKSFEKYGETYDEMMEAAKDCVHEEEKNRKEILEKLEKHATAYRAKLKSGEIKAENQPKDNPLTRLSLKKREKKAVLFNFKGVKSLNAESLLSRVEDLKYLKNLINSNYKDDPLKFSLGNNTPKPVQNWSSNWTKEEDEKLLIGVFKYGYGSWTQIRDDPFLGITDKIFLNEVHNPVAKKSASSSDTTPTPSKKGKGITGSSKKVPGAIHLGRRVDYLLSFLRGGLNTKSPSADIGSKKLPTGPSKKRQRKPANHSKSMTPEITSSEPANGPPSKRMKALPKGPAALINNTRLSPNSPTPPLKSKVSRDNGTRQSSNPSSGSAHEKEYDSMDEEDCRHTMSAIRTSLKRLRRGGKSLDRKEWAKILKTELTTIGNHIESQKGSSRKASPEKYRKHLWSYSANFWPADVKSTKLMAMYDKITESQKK

Chain of Protein translocase subunit SecA (Escherichia coli (strain K12)) (P10408 whole entry): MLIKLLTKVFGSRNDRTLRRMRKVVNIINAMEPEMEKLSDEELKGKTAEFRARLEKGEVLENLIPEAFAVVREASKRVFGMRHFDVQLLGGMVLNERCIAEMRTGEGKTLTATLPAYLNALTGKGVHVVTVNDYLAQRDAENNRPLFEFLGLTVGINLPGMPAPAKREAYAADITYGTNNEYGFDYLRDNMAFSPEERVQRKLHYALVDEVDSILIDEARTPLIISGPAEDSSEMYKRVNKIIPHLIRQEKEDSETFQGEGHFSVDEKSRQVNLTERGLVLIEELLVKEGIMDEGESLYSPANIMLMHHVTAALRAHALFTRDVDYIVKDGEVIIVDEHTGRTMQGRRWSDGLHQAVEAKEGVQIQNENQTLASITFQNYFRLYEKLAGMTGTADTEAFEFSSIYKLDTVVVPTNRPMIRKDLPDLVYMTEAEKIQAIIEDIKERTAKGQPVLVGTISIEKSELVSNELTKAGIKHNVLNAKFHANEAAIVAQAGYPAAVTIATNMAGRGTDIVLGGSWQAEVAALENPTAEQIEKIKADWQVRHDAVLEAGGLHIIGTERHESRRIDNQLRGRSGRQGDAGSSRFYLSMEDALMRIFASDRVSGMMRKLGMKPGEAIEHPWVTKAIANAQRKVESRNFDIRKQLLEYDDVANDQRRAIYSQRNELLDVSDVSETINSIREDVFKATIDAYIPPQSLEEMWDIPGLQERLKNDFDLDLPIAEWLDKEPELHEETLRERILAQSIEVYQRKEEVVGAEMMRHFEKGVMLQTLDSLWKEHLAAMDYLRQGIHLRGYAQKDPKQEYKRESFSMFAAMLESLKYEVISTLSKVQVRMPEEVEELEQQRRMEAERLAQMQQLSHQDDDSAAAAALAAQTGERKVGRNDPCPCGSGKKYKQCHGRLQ
Chain of Sialic acid-binding Ig-like lectin 9 (Homo sapiens) (Q9Y336 whole entry): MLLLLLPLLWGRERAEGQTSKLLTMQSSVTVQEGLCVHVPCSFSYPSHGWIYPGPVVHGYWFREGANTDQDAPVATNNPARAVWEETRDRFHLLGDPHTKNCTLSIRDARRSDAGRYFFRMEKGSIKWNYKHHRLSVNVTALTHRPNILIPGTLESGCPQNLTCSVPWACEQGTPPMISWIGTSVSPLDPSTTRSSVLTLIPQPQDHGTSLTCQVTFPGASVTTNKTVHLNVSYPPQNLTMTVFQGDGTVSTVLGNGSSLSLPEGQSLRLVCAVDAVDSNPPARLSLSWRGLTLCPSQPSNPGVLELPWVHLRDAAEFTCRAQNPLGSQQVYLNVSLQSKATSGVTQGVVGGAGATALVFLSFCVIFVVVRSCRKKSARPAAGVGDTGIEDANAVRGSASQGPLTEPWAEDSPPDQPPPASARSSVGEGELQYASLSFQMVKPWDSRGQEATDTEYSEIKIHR

Compound | Percent Effect [1] | Percent Effect [2] | Percent Effect [3] | Percent Effect [4] | Percent Effect (Trypanosoma cruzi) | Percent Effect [5] | Percent Effect [6] | Percent Effect (Homo sapiens) | Percent Effect [7] | Percent Effect [8] | Percent Effect [9]
Cc1cc(C(=O)N2C[C@@H]3COC[C@]3(COCc3cccnc3)C2)no1 | -2.45% | 33.8% | 4.4% | -2.26% | -3.45% | 3.23% | 7.31% | 4.17% | -2.12% | 8.97% | -5.95%
COCC1CN(C(=O)c2ccnnc2)Cc2c1cnn2C (stereo not given) | -3.58% | -5.33% | 7.75% | -1.95% | 4.33% | -3.5% | 9.6% | 9.47% | 4.25% | 1.28% | -4.09%
COCCNC(=O)C[C@@H]1COC[C@H]2CN(C(=O)c3cnccn3)C[C@@H]12 | -0.696% | 8.22% | -4.71% | 7.09% | 6.15% | 1.6% | 11.2% | 21.4% | 9.38% | 13.6% | -3.17%
CCn1ccnc1CN1C[C@@H](CN2CCCC2)[C@@H](CO)C1 | -6.84% | -2.7% | -3.35% | 7.12% | -4.44% | -1.91% | 8.28% | -5.58% | 1.59% | 7.32% | -1.85%
Cc1ccc(C(CNCc2ccncc2)N2CCOCC2)s1 (stereo not given) | -9.26% | -2.7% | -3.34% | 21.5% | -2.73% | 1.67% | 17.8% | 18.3% | 1.98% | -1.22% | -7.13%
CCOCC1CN(S(C)(=O)=O)Cc2ncn(CC3CC3)c21 (stereo not given) | -2.41% | 13.5% | -8.53% | 6.97% | 3.81% | -1.24% | 5.58% | -4.29% | 6.45% | 13.6% | -6.43%
Cc1nc(N2CCN(C)CC2)ncc1C(=O)N1CC(C)(C)C(C)(O)C1 (stereo not given) | -0.364% | 2.7% | 6.69% | -5.09% | -9.09% | -8.19% | 13% | 11.1% | 0% | -16.1% | 103%
O=C(C1CCCc2[nH]ncc21)N1CCCC1 (stereo not given) | -2.14% | -2.7% | 2.45% | -7.51% | -0.0978% | -1.24% | 5.92% | -17.4% | -2.15% | -6.17% | -2.26%
Cc1ccc(CNC2CCN(CCc3ccncc3)CC2)s1 | -6.73% | -5.41% | -1.83% | 2.51% | -1.76% | 5.42% | 7.86% | 1.37% | 7.92% | 8.54% | -4.89%
CC(NC(=O)COc1nc(C(C)(C)C)no1)c1ccco1 (stereo not given) | -6.83% | 2.7% | 5.6% | 2.63% | 4.25% | 2.86% | 3.45% | -3.88% | 4.76% | 9.76% | -1.56%
